PubChem BioAssay (NCI)
Compounds without any hit were thinned out: in the full panel of roughly 79,000, 15% have a hit. Values without a mark were called inactive. Active and inactive are the calls of the source. Cut-off read from the data, not from the text of the source: active = growth inhibition above about 70%; inactive = the rest.

Experiments:
[1] = NCI Yeast Anticancer Drug Screen. Data for the rad50 strain (AID 155);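 note: 0% = growth of vehicle-only cultures of the same strain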; settings: S. cerevisiae rad50 strain growth inhibition, hits give high values
In short: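 DNA repair mutant yeast, compound exposure, growth read-out; inhibition is taken relative to vehicle.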

[2] = NCI Yeast Anticancer Drug Screen. Data for the mec2-1 strain (AID 157); settings: S. cerevisiae mec2-1 strain, hits give high values
In short: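 Strain: mec2-1 (DNA repair/cell cycle alteration). Compound exposure, then growth measured; inhibition expressed relative to vehicle.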

[3] = NCI Yeast Anticancer Drug Screen. Data for the sgs1 mgt1 strain (AID 161);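 note: 0% = growth of cultures given vehicle only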; settings: S. cerevisiae sgs1 mgt1 strain, hits give high values
In short: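 Genetically altered yeast, compound exposure, growth inhibition relative to vehicle.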

[4] = NCI Yeast Anticancer Drug Screen. Data for the cln2 rad14 strain (AID 165);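 note: 0% = growth equal to vehicle treated cultures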; settings: S. cerevisiae cln2 rad14 strain, hits give high values
In short: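 Compounds are applied to the cln2 rad14 yeast strain, and growth is then compared with that of vehicle-treated cultures to give inhibition.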

[5] = NCI Yeast Anticancer Drug Screen. Data for the bub3 strain (AID 167); settings: S. cerevisiae bub3 mutant strain, hits give high values
In short: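 In this screen, a yeast mutant lacking normal mitotic checkpoint function is challenged with compound. Relative growth versus vehicle gives the inhibition value.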

[6] = NCI Yeast Anticancer Drug Screen. Data for the mlh1 rad18 strain (AID 175); settings: S. cerevisiae mlh1 rad18 strain growth inhibition, hits give high values
In short: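 Read-out is yeast growth inhibition, calculated against vehicle-only controls. The compound was applied to a strain engineered with DNA damage repair alterations.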

[7] = at 5.0 µM (retest, dose inferred, filed as 0.5)
[8] = at 50.0 µM (retest, dose inferred, filed as 5.0)

Row | Compound | growth inhibition [1, 7] | growth inhibition [1, 8] | growth inhibition ([1]; at 50.0 µM) | growth inhibition [2, 7] | growth inhibition [2, 8] | growth inhibition ([2]; at 50.0 µM) | growth inhibition [3, 7] | growth inhibition [3, 8] | growth inhibition ([3]; at 50.0 µM) | growth inhibition [4, 7] | growth inhibition [4, 8] | growth inhibition ([4]; at 50.0 µM) | growth inhibition [5, 7] | growth inhibition [5, 8] | growth inhibition ([5]; at 50.0 µM) | growth inhibition [6, 7] | growth inhibition [6, 8] | growth inhibition ([6]; at 50.0 µM)
1 | CCCCCc1cc(OC(=O)CCCN(CC)CC)c2c(c1)OC(C)(C)[C@@H]1CCC(C)=C[C@@H]21 | 79% (active) | 97% (active) | 87% (active) | 30% | 98% (active) | 91% (active) | 63% | 99% (active) | 89.7% (active) | 49% | 98% (active) | 90% (active) | 27% | 99% (active) | 87.8% (active) | 74% (active) | 97% (active) | 91.7% (active)
2 | O=[N+]([O-])c1ccc(NP(=S)(Nc2ccc([N+](=O)[O-])cc2)c2ccccc2)cc1 | 28% | 91% (active) | 93% (active) | 38% | 94% (active) | 95.6% (active) | 6% | 89% (active) | 91.5% (active) | 56% | 88% (active) | 90.8% (active) | 64% | 90% (active) | 95% (active) | 68% | 77% (active) | 94.3% (active)
3 | COc1cc(/C=C\[N+](=O)[O-])ccc1O | 87% (active) | 99% (active) | 99.2% (active) | 53% | 100% (active) | 99.6% (active) | 34% | 99% (active) | 99.5% (active) | 21% | 100% (active) | 99% (active) | 77% (active) | 99% (active) | 99% (active) | 51% | 99% (active) | 99% (active)
4 | C1OCC2[CH2][Hg][S][Hg][CH2]C1O2 | 29% | 95% (active) | 92.8% (active) | 34% | 97% (active) | 94.8% (active) | 67% | 98% (active) | 95.5% (active) | 19% | 95% (active) | 92.6% (active) | 20% | 96% (active) | 95.2% (active) | 36% | 94% (active) | 91.3% (active)
5 | C[C@]12CC[C@H](OC3OC(CO)C(O)C(O)C3O)C[C@H]1CC[C@@H]1[C@@H]2CC[C@]2(C)[C@@H](C3=CCOC3=O)CC[C@]12O (stereo not given in full) | 7% | 4% | -11.2% | 6% | -2% | -6.9% | -17% | -2% | 6.4% | -11% | -35% | 13.1% | -22% | 7% | -38.5% | 6% | 21% | 49.6%
6 | Cc1cc(CCN)c(C)c2c1sc1ccccc12 | 21% | 99% (active) | 99.7% (active) | 92% (active) | 100% (active) | 94.3% (active) | 89% (active) | 100% (active) | 99.7% (active) | 98% (active) | 99% (active) | 89% (active) | 97% (active) | 99% (active) | 95.1% (active) | 81% (active) | 100% (active) | 99.7% (active)
7 | CN(C)C(=S)Nc1nnc(NC23CC4CC(CC(C4)C2)C3)s1 | -1% | 61% | 96.7% (active) | -29% | 89% (active) | 96.2% (active) | 15% | 60% | 97.8% (active) | -22% | 94% (active) | 95.6% (active) | 3% | 96% (active) | 93% (active) | -2% | 48% | 97% (active)
8 | O=[N+]([O-])C=C([SH2+])[SH2+].O=[N+]([O-])C=C([SH2+])[SH2+].[Ni+2].c1ccc(C[P+](c2ccccc2)(c2ccccc2)c2ccccc2)cc1 | 3% | 44% | 93.5% (active) | 7% | 72% (active) | 97.7% (active) | 5% | 52% | 96.7% (active) | -7% | 19% | 87.8% (active) | -1% | 47% | 96.2% (active) | 26% | 83% (active) | 93.3% (active)
9 | CC(=O)O[C@H]1CCC2[C@@H]3CCC4Nc5oncc5C[C@]4(C)C3CC[C@@]21C (stereo not given in full) | -6% | 81% (active) | 51% | 4% | 75% (active) | 8.35% | -3% | 53% | 16.6% | -10% | 73% (active) | 70% (active) | -17% | 68% | 17.9% | 12% | 91% (active) | 84.5% (active)
10 | CCC1(O)C(=O)OCc2c1cc1n(c2=O)Cc2cc3cc(C)ccc3nc2-1 (stereo not given) | 94% (active) | 83% (active) | 82.2% (active) | 36% | 64% | 83.9% (active) | 31% | -19% | 47.1% | 17% | -4% | 18.9% | -1% | -25% | 18.8% | 36% | 61% | 64.7%
11 | Cc1cc(C(C)(C)c2ccc(O)c(C)c2)ccc1O | -2% | 98% (active) | 99.3% (active) | -4% | 99% (active) | 99.4% (active) | -6% | 98% (active) | 99.5% (active) | 1% | 98% (active) | 97.6% (active) | -1% | 99% (active) | 99.2% (active) | 0% | 99% (active) | 99.3% (active)
12 | COc1ccc([As](O[As](c2ccc(OC)cc2)c2ccc(OC)cc2)c2ccc(OC)cc2)cc1 | 99% (active) | 99% (active) | 99.2% (active) | 100% (active) | 100% (active) | 99.6% (active) | 100% (active) | 100% (active) | 99.5% (active) | 99% (active) | 99% (active) | 99.4% (active) | 99% (active) | 99% (active) | 99.4% (active) | 99% (active) | 99% (active) | 99.5% (active)
13 | CCc1cc(C)cc2[n+]1CC=C2 | -8% | 83% (active) | 98% (active) | -5% | 95% (active) | 96.4% (active) | -5% | 98% (active) | 98.3% (active) | -1% | 92% (active) | 98.1% (active) | -2% | 87% (active) | 98% (active) | -6% | 93% (active) | 97.8% (active)
14 | O=C1C=C(N2CC2)C(=O)C(N2CC2)=C1N1CC1 | 97% (active) | 98% (active) | 99.2% (active) | 98% (active) | 99% (active) | 99.2% (active) | 97% (active) | 98% (active) | 98.8% (active) | 99% (active) | 98% (active) | 99% (active) | 97% (active) | 97% (active) | 99.2% (active) | 98% (active) | 98% (active) | 99% (active)
15 | CN(CCCl)c1ccc(/C=C/C2=[N+](C)c3ccccc3C2(C)C)cc1 | -6% | 98% (active) | 99.5% (active) | -3% | 98% (active) | 99.5% (active) | -6% | 98% (active) | 99.7% (active) | -2% | 98% (active) | 98.4% (active) | -3% | 99% (active) | 99.2% (active) | 9% | 98% (active) | 98.7% (active)
16 | BrP(NC1CCCCCC1)(c1ccccc1)(c1ccccc1)c1ccccc1 | 43% | 97% (active) | 98.5% (active) | 39% | 99% (active) | 99.3% (active) | 47% | 98% (active) | 99.2% (active) | 12% | 97% (active) | 98.7% (active) | 25% | 98% (active) | 99% (active) | 65% | 98% (active) | 99% (active)
17 | CC(C)C1(NC(=O)C2CC3c4cccc5[nH]cc(c45)CC3N(C)C2)OC2(O)C3CCCN3C(=O)C(Cc3ccccc3)N2C1=O (stereo not given) | -26% | 94% (active) | 86.2% (active) | -2% | 96% (active) | 90.8% (active) | -10% | 92% (active) | 86.7% (active) | 1% | 96% (active) | 84.3% (active) | 30% | 96% (active) | 86.3% (active) | 4% | 97% (active) | 83.4% (active)
18 | CC[C@@H]1C(=O)OC[C@@H]1Cc1cncn1C | -3% | -8% | -4.1% | 18% | -4% | -35.8% | 7% | -18% | -20.9% | -27% | -90% | 26% | -11% | -4% | -19.1% | -7% | -1% | -9.2%
19 | O=[N+]([O-])c1ccc(CS(=O)(=O)C(Cl)(Cl)Cl)o1 | 39% | 99% (active) | 95.5% (active) | 25% | 100% (active) | 98.5% (active) | 16% | 99% (active) | 97.5% (active) | 3% | 99% (active) | 94% (active) | 8% | 98% (active) | 90.3% (active) | 18% | 99% (active) | 98.8% (active)
20 | [C-]#[O+].[C-]#[O+].[CH3][Sn]([CH3])[c]1ccccc1.[Fe+5].[c-]1[c-][c-][cH-][c-]1 | 7% | 82% (active) | 95.3% (active) | 4% | 87% (active) | 98% (active) | 9% | 88% (active) | 94.7% (active) | -8% | 85% (active) | 95.3% (active) | -7% | 90% (active) | 98% (active) | 7% | 90% (active) | 94% (active)
